Measurements from the supplement of paper PMC12350171.
Where a name gives a salt, the structure may show the parent alone.

Experiments:
Details in all cases: 20 µM
[1] = system: Salmonella enterica typhimurium; test: growth AUC normalised to DMSO control (fraction of control); higher = less growth inhibition, active = hit call of the paper
Procedure, shortened: (§1)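 After two anaerobic passages, pathogens were added at a starting OD578 of 0.01 to pre-reduced mGAM plates holding compound at 20 μM with 1% DMSO; hemin and NAD were supplemented for Haemophilus parainfluenzae. Sealed with breathable membranes, plates were read at OD578 hourly for 24 h, in three biological replicates. The trapezoidal rule, applied up to the exponential-to-stationary transition, gave the growth-curve AUC, which was normalised to DMSO controls on the same plate.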

[2] = system: Shigella flexneri; test: as above
Procedure, shortened: as §1

[3] = system: Vibrio cholerae; test: as above
Procedure, shortened: as §1

[4] = system: Yersinia pseudotuberculosis; test: as above
Procedure, shortened: as §1

[5] = system: P. vulgatus RND KO; test: growth AUC normalised to DMSO control (median) (fraction of control); higher = less growth inhibition, active = hit call of the paper
Procedure, shortened: (§2)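 Each strain went through two overnight passages under anaerobic conditions before growth in mGAM in 96-well plates, starting at OD578 0.01, with each compound from the approved-drug library at 20 μM and 1% DMSO. Inside an anaerobic incubator, OD578 was recorded every hour for 24 h. Growth curves were cut off at entry into stationary phase, and the area under the curve was calculated by the trapezoidal rule and normalised to vehicle wells on the same plate. Reported values are medians of three biological replicates.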

[6] = system: P. vulgatus WT; test: as above
Procedure, shortened: as §2

[7] = system: S. enterica typhimurium WT; test: as above
Procedure, shortened: as §2

[8] = system: S. enterica typhimurium tolC KO; test: as above
Procedure, shortened: as §2

Measured: growth AUC normalised to DMSO control
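Throughout, for growth AUC normalised to DMSO control (median): active when median AUC fell below 0.1.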

Nc1nc(Cl)nc2c1ncn2[C@H]1C[C@H](O)[C@@H](CO)O1 [Cladribine]
inactive: [1] 0.985 | [2] 0.949 | [3] 0.982 | [4] 1 | [5] 1.01 | [6] 1.02 | [7] 0.915 | [8] 0.911

N=C(N)N/N=C/c1c(Cl)cccc1Cl [Guanabenz acetate]
active: [1] 0.936
inactive: [2] 0.998 | [3] 1.03 | [4] 0.973 | [5] 0.983 | [6] 0.98 | [7] 0.946 | [8] 0.967

CC(=O)Nc1c(I)c(C(=O)N[C@H]2C(O)O[C@H](CO)[C@@H](O)[C@@H]2O)c(I)c(N(C)C(C)=O)c1I (some centres not stated) [Metrizamide]
inactive: [1] 1.01 | [2] 0.985 | [3] 0.988 | [4] 1.01 | [5] 1 | [6] 1.01 | [7] 1.02 | [8] 1.01

CC(C)(Oc1ccc(C2CC2(Cl)Cl)cc1)C(=O)O (configuration not stated) [Ciprofibrate]
inactive: [1] 1.01 | [2] 0.998 | [3] 0.997 | [4] 0.995 | [5] 0.973 | [6] 0.961 | [7] 0.992 | [8] 0.993

COc1c(O[C@@H]2O[C@H](CO)[C@@H](O)[C@H](O)[C@H]2O)cc2c(c1OC)-c1ccc(SC)c(=O)cc1[C@@H](NC(C)=O)CC2 [Thiocolchicoside]
inactive: [1] 0.993 | [2] 0.98 | [3] 1 | [4] 0.988 | [5] 1.01 | [6] 0.999 | [7] 1 | [8] 1

CCC(=O)O[C@]1(C(=O)CCl)[C@@H](C)C[C@H]2[C@@H]3CCC4=CC(=O)C=C[C@]4(C)[C@@]3(F)[C@@H](O)C[C@@]21C [Clobetasol propionate]
inactive: [1] 1.01 | [2] 1.04 | [3] 1.02 | [4] 1.01 | [5] 1.02 | [6] 1.05 | [7] 1 | [8] 0.927

CCCCNC(=O)NS(=O)(=O)c1ccc(C)cc1 [Tolbutamide]
inactive: [1] 1.01 | [2] 0.995 | [3] 0.956 | [4] 0.998 | [5] 1.02 | [6] 1.04 | [7] 0.996 | [8] 1

CC(CN(C)C)CN1c2ccccc2CCc2ccccc21 (configuration not stated) [Trimipramine maleate salt]
inactive: [1] 1 | [2] 1.05 | [3] 1.07 | [4] 1.01 | [5] 1.06 | [6] 1.03 | [7] 1.02 | [8] 0.963

CC(=O)Oc1ccccc1C(=O)Oc1ccccc1C(=O)O [Acetylsalicylsalicylic acid]
inactive: [1] 0.997 | [2] 0.973 | [3] 0.983 | [4] 0.932 | [5] 0.998 | [6] 1.04 | [7] 0.999 | [8] 0.997

C[C@@H]1[C@H](O)[C@@H](C)/C=C/C=C/C=C/C=C/C=C/C=C/C=C/[C@H](O[C@@H]2O[C@H](C)[C@@H](O)[C@H](N)[C@@H]2O)C[C@@H]2O[C@](O)(C[C@@H](O)C[C@@H](O)[C@H](O)CC[C@@H](O)C[C@@H](O)CC(=O)O[C@H]1C)C[C@H](O)[C@H]2C(=O)O [Amphotericin B]
inactive: [1] 1.02 | [2] 1.1 | [3] 1.05 | [4] 1.02 | [5] 1.04 | [6] 1.1 | [7] 1.01 | [8] 0.988

COc1ccc(OC)c(C(O)CNC(=O)CN)c1 (configuration not stated) [Midodrine hydrochloride]
inactive: [1] 0.992 | [2] 0.99 | [3] 1.02 | [4] 1.02 | [5] 1.02 | [6] 1.02 | [7] 1.02 | [8] 1

CCN1CCCC1CNC(=O)c1cc(S(=O)(=O)CC)c(N)cc1OC (configuration not stated) [Amisulpride]
inactive: [1] 0.998 | [2] 1 | [3] 1.01 | [4] 0.99 | [5] 1.02 | [6] 1.01 | [7] 1.01 | [8] 0.995

C[C@]12CCC(=O)C=C1C=C[C@@H]1[C@@H]2CC[C@@]2(C)[C@H]1CC[C@@]21CCC(=O)O1 [Canrenone]
inactive: [1] 1.01 | [2] 1.06 | [3] 1.03 | [4] 1.01 | [5] 1.07 | [6] 1.1 | [7] 1.01 | [8] 0.939

CCCCCCC[N+](CC)(CC)CCCCc1ccc(Cl)cc1 [Clofilium tosylate]
inactive: [1] 1 | [2] 0.99 | [3] 1.02 | [4] 1.02 | [5] 0.973 | [6] 0.859 | [7] 1.01 | [8] 0.541

N=C(N)NC(=N)NCCc1ccccc1 [Phenformin hydrochloride]
inactive: [1] 1.01 | [2] 0.995 | [3] 1.01 | [4] 0.987 | [5] 1.01 | [6] 1.04 | [7] 0.994 | [8] 0.986

CCOc1cc(CC(=O)N[C@@H](CC(C)C)c2ccccc2N2CCCCC2)ccc1C(=O)O [Repaglinide]
inactive: [1] 1.03 | [2] 1.06 | [3] 1.07 | [4] 1.02 | [5] 0.956 | [6] 1.01 | [7] 1.01 | [8] 0.981

O=S(=O)(O)c1cc(O)ccc1O [Ethamsylate diethylammonium salt]
inactive: [1] 1 | [2] 0.998 | [3] 0.999 | [4] 1.01 | [5] 0.99 | [6] 0.994 | [7] 1 | [8] 0.999

CC(C)(C)c1ccc(C(O)CCCN2CCC(C(O)(c3ccccc3)c3ccccc3)CC2)cc1 (configuration not stated) [Terfenadine]
inactive: [1] 1.01 | [2] 0.999 | [3] 0.982 | [4] 1.03 | [5] 0.907 | [6] 0.892 | [7] 1.01 | [8] 0.88

Cc1cccn2c(=O)c(-c3nnn[nH]3)cnc12 [Pemirolast potassium]
inactive: [1] 0.968 | [2] 0.946 | [3] 0.921 | [4] 0.964 | [5] 0.998 | [6] 1.01 | [7] 0.993 | [8] 0.995

Cc1cc(C(C)(C)C)cc(C)c1CC1=NCCN1 [Xylometazoline hydrochloride]
inactive: [1] 1.03 | [2] 0.999 | [3] 0.999 | [4] 0.989 | [5] 1.02 | [6] 1.02 | [7] 0.995 | [8] 0.989

CCC(Cc1c(I)cc(I)c(N)c1I)C(=O)O (configuration not stated) [Iopanoic acid]
inactive: [1] 1.01 | [2] 1.01 | [3] 1.01 | [4] 0.989 | [5] 0.999 | [6] 1 | [7] 1.01 | [8] 0.987

CC(=O)N[C@@H](CC(=O)O)C(=O)N[C@@H](CCC(=O)O)C(=O)O [Spaglumic acid]
inactive: [1] 1.03 | [2] 1.01 | [3] 1.02 | [4] 1.02 | [5] 1.01 | [6] 1.04 | [7] 1.01 | [8] 1

Nc1nc(N)nc(-c2cc(Cl)ccc2Cl)n1 [Irsogladine maleate]
inactive: [1] 0.998 | [2] 1 | [3] 0.999 | [4] 0.995 | [5] 0.959 | [6] 0.977 | [7] 0.999 | [8] 1

C=CC1=C(C(=O)O)N2C(=O)[C@@H](NC(=O)/C(=N\OCC(=O)O)c3csc(N)n3)[C@H]2SC1 [Cefixime]
active: [1] 0.00409 | [2] 0.0268 | [3] 0.0803 | [4] 0.0395 | [5] 0.0155 | [6] 0.0102 | [7] 0.012 | [8] 0.00361

CC(=O)OC(C)C[N+](C)(C)C (configuration not stated) [Methacholine chloride]
inactive: [1] 0.992 | [2] 0.939 | [3] 0.99 | [4] 0.983 | [5] 0.991 | [6] 1 | [7] 0.991 | [8] 1

NC(=O)c1cccnc1 [Nicotinamide]
inactive: [1] 1.02 | [2] 1.06 | [3] 1.05 | [4] 1.01 | [5] 1.07 | [6] 1.1 | [7] 0.996 | [8] 1.01

CCN(CC)CCOC(=O)C1(C2CCCCC2)CCCCC1 [Dicyclomine hydrochloride]
inactive: [1] 0.935 | [2] 0.978 | [3] 0.889 | [4] 0.98 | [5] 1 | [6] 1.02 | [7] 0.999 | [8] 0.933

CC1(C)S[C@@H]2[C@H](NC(=O)Cc3ccccc3)C(=O)N2[C@H]1C(=O)O [Benzylpenicillin sodium]
active: [1] 0.0129 | [3] 0.136 | [4] 0.101 | [5] 0.0105 | [6] 0.00991 | [7] 0.0318 | [8] 0.0065
inactive: [2] 0.9

O=C(O[C@@H]1C[C@@H]2C[C@H]3C[C@H](C1)N2CC3=O)c1c[nH]c2ccccc12 [Dolasetron mesilate]
inactive: [1] 1.04 | [2] 1.01 | [3] 0.999 | [4] 1.01 | [5] 1.02 | [6] 1.04 | [7] 1.01 | [8] 0.984
